What was measured:
Conditions in all cases: concentration: 1 μM, replicates: in singlicate; n = 1
PDPK1 = test system: PDPK1
PFTAIRE2 = test system: PFTAIRE2
PFTK1 = test system: T1, PFTK1
T1 construct: gene CDK14

PHKG1 = test system: PHKG1
PHKG2 = test system: PHKG2
PIK3C2B = test system: PIK3C2B
PIK3C2G = test system: PIK3C2G
PIK3CA = test system: PIK3CA
PIK3CB = test system: PIK3CB
PIK3CD = test system: PIK3CD
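Note: KINOMEscan kinase panel screen.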

Structure (SMILES) | %Inh (PDPK1) [%] | %Inh (PFTAIRE2) [%] | %Inh (PFTK1) [%] | %Inh (PHKG1) [%] | %Inh (PHKG2) [%] | %Inh (PIK3C2B) [%] | %Inh (PIK3C2G) [%] | %Inh (PIK3CA) [%] | %Inh (PIK3CB) [%] | %Inh (PIK3CD) [%]
COc1cccc(-n2cnc3c(N)ncnc32)c1 [SKF-97416] | 0 | 0 | 0 | 34 | 0 | 0 | 34 | 21 | 32 | 54
O=c1cc(N2CCOCC2)nc2n(Cc3ccc(F)c(Cl)c3)ccn12 [GSK2297099] | 0 | 62 | 14 | 0 | 0 | 31 | 0 | 11 | 96.2 | 75
CCC(=O)c1c(-c2ccccc2)c2cc(Cl)ccc2c(=O)n1Cc1cc(S(C)(=O)=O)n(CCC(C)(C)O)n1 | 0 | 0 | 12 | 18 | 0 | 41 | 52 | 32 | 26 | 36
COc1cccc(C2=C(N(C)c3ccccc3)C(=O)NC2=O)c1 [SB-334865] | 0 | 0 | 20 | 0 | 0 | 0 | 0 | 0 | 0 | 0
Nc1nccc2scc(-c3ccc4c(c3)CCN4C(=O)Cc3ccccc3)c12 [GSK2576924] | 19 | 25 | 23 | 0 | 12 | 5 | 0 | 0 | 0 | 4
Nc1n[nH]c2nnc(-c3ccccc3)c(-c3ccccc3)c12 [GW554060] | 3 | 8 | 19 | 5 | 0 | 0 | 0 | 0 | 47 | 8
Cc1nnc(-c2ccc(C)c(-c3ccc(C(=O)O)cc3)c2)o1 [GW608005] | 4 | 11 | 0 | 2 | 0 | 0 | 3 | 0 | 0 | 6
CCCNC(=O)Nc1ccc(Oc2ncnc3ccn(C)c23)cc1 | 0 | 10 | 0 | 0 | 0 | 19 | 27 | 14 | 0 | 30
CCn1c(-c2ccoc2)nc2cnccc21 [SB-733887] | 0 | 15 | 0 | 0 | 0 | 6 | 0 | 0 | 0 | 0
OCCCNc1nccc(-c2c(-c3cccc(C(F)(F)F)c3)nn3cc(C(F)(F)F)ccc23)n1 [GW630813] | 0 | 1 | 18 | 0 | 5 | 0 | 0 | 0 | 0 | 0
Cc1cccc(-c2cc(-c3c[nH]nc3-c3ccccn3)ccn2)c1 [GW679395] | 0 | 1 | 11 | 0 | 0 | 1 | 0 | 0 | 0 | 0
O=C(Nc1ccc2c(c1)OCO2)NC1CCN(c2ccnc(NCc3ccc(F)cc3)n2)CC1 [GSK1379859] | 0 | 10 | 14 | 0 | 0 | 0 | 0 | 0 | 0 | 0
CN1C(=O)C(Nc2cc(Cl)c(O)c(Cl)c2)=C(c2ccc(Cl)cc2)C1=O [SB-404321] | 0 | 0 | 0 | 0 | 0 | 0 | 0 | 0 | 0 | 0
Cc1ccc(Oc2ccc(Nc3ncnc4cc[nH]c34)cc2C)cn1 | 25 | 7 | 0 | 0 | 0 | 24 | 60 | 5 | 57 | 54
Cc1nnc(-c2ccc3ncn(-c4ccc(S(C)=O)cc4)c3c2)o1 (stereo not shown) | 0 | 12 | 14 | 0 | 0 | 0 | 0 | 0 | 2 | 38
Nc1ncnc2c1ncn2-c1ccc(Cl)cc1 [AH2635] | 0 | 0 | 17 | 0 | 0 | 0 | 0 | 0 | 0 | 0
